Several values for one entry are separate records, joined by “and”; a condition that tells them apart may be missing. Equal entries are not always repeated. About 25 (1%) of roughly 2,000 compounds were called active.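 The calls were made as follows: active = log2 luciferase ratio at or below -0.5849, meaning signal at two thirds of solvent-only control or lower; inactive = the rest.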 Many of the other results were omitted from the sample, so actives are more common in it than they were.
Test: eIF4E expression suppression, luciferase knock-in reporter – cell-based, HT1080, primary screen (AID 1224817);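 also: luciferase reports endogenous eIF4E expression since it is co-expressed from the native EIF4E locus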
Conditions: HT1080 EIF4E-luc2 knock-in reporter, 16 h, at 2.5 µM, stronger effect = lower value

SMILES	log2 luciferase activity ratio
CC1=C2C(=O)[C@H]3[C@@H](CC=C4C[C@@H](O)CC[C@@]43C)[C@@H]2CC[C@]12O[C@@H]1C[C@H](C)CN[C@H]1[C@H]2C	0.0474 (inactive)
O=C(c1ccccc1)C1C(c2ccccc2[N+](=O)[O-])N1C1CCCCC1 (stereo not given)	-0.136 (inactive)
COc1cc(CCN)c(OC)c(OC)c1	-0.289 (inactive)
c1ccc(CCN2CCCCCC2)nc1	0.334 (inactive)
Cc1c2ccncc2c(C)c2c1[nH]c1ccccc12	-1.19 (active)
COC1C(O)C(C)OC(OC2C(Oc3cccc4c(O)c5c(=O)oc6ccc(C)c7c(=O)oc(c34)c5c67)OC(C)C(O)C2O)C1O (stereo not given)	-0.702 (active) and -0.391 (inactive)
Oc1c(Cl)c(Cl)c(Cl)c(Cl)c1Cl	0.387 (inactive)
O=C(Nc1ccc([As](=O)(O)O)cc1)Nc1cccc(Cl)c1Cl	0.175 (inactive)
CC(=O)O[C@@H]1[C@@H](O)C2=C3[C@]4(C)[C@@H]1C(C)(C)C(=O)C[C@@H]4[C@]3(O)[C@H](OC(C)=O)[C@@]1(C[C@@H]1C)C2=O	-0.11 (inactive)
CC1=CC23C(COC(=O)C24CO4)C(C(=O)O)=CC3C1C (stereo not given)	-0.125 (inactive)
CCCCCC(O)C1C(=O)OC(C)C(O)/C=C/C=C/C=C/C=C/C=C(\C)C(O)C(O)C(O)CC(O)CC(O)CC(O)CC(O)CC1O (stereo not given)	-0.286 (inactive)
C[C@]12CC[C@H]3[C@@H](CCC4=CC(=O)CC[C@@H]43)[C@@H]1CC[C@@H]2OC1(O)C(=O)c2ccccc2C1=O	-0.175 (inactive)
CC1CCC2(O)C3(C)CC4(O)OC2(C1O)C1(O)C3(O)C(OC(=O)c2ccc[nH]2)C(O)(C(C)C)C41C (stereo not given)	-0.662 (active) and 0.224 (inactive)
CC(=O)c1c(O)c(C)c(O)c(Cc2c(O)c3c(c(C(=O)/C=C/c4ccccc4)c2O)OC(C)(C)C=C3)c1O	-1.16 (active)
COc1cc2c(cc1OC)C13CCN4C=C5CCOC6CC(=O)N2C1C6C5CC43 (stereo not given)	0.124 (inactive) and 0.181 (inactive)
CC[C@](O)(C(=O)O)c1cc2n(c(=O)c1CO)Cc1cc3ccccc3nc1-2	-0.308 (inactive)
NC(CSC1c2ccccc2-c2ccccc21)C(=O)O (stereo not given)	-0.0184 (inactive)
CC(Cc1ccc(Cl)cc1Cl)NO (stereo not given)	0.563 (inactive)
COC(=O)C1=COC(C)C2CN3CCC4(C(=O)Nc5ccccc54)C3CC12 (stereo not given)	0.122 (inactive)
CC(=N\O)/C(C)=N/O.CC(=N\O)/C(C)=N/O.CC(=N\O)/C(C)=N/O.CC(=N\O)/C(C)=N/O.[Cu].[Cu]	0.204 (inactive)
